Test results reported in PubChem BioAssay (NCATS).
“And” between values parts separate entries of the source, which are not always exact repeats. Equal entries are not always repeated. Results filed as inconclusive are left out. The source made the active and inactive calls. Unless noted, calls follow the shape of the dose curve; as a rule, active = well fitted curve in the direction sought with a large enough effect; inconclusive = small, poorly fitted or top-dose-only effect, or another doubt; inactive = no such curve, though single readings can be large; an effect the other way counts as inactive or inconclusive.

Columns and labels:
[1] = Cell Viability - BJ (AID 421; calls by dose curve;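 also: potency is read from the fitted curve at half-maximal effect; cells exposed to compound for 40 hours at 37 °C before readout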); details: BJ fibroblast viability, qHTS
Procedure, shortened: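 Luminescent ATP signal (CellTiter-Glo, 20 min at room temperature) served as the read-out of viable BJ cells after 40 hours of compound treatment. Responses were scaled between DMSO and 100 uM tamoxifen, and AC50 values were obtained by Hill modeling.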

[2] = Cell Viability - Jurkat (AID 426;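 active = dose-dependent loss of cell ATP signal giving a full or clear fitted curve, ranked by lower potency value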;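 also: potency is read from the fitted curve at half-maximal effect; cells exposed to compound for 40 hours at 37 °C before ATP read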); details: qHTS
Procedure, shortened: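 Cytotoxicity taken as drop in cellular ATP (CellTiter-Glo luminescence, 20 min room temperature) after 40 hr, 37C treatment of 5000 Jurkat Clone E6-1 cells per well; concentration-response fitted with Hill equation for AC50.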

[3] = Cell Viability - Hek293 (AID 427;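 active = compounds whose dose-response curve shows a full or clear partial loss of cell viability, called from curve shape rather than a numeric limit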;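 also: potency is read from the fitted curve at half-maximal effect; cells exposed to compound for 40 hours at 37 °C before reading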); details: qHTS
Procedure, shortened: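 Luminescent ATP read-out (CellTiter-Glo, 20 min RT) after 40 hr compound exposure at 37 °C in complete medium. Signal normalized to DMSO (basal) and 100 uM tamoxifen (100% inhibition); concentration-response fitted with the standard Hill equation to give AC50.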

[4] = Cell Viability - HepG2 (AID 433; calls by dose curve;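 also: potency is read from the fitted curve at half-maximal effect; potency for ATP loss meaning cytotoxicity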); details: qHTS
Procedure, shortened: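 ATP luminescence (CellTiter-Glo) after 40 h compound exposure, 37 °C, HepG2, 1500 cells/well, complete medium. Normalized: DMSO = basal, 100 uM tamoxifen = 100% inhibition. AC50 via standard Hill equation.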

[5] = Cell Viability - MRC5 (AID 434; calls by dose curve;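 also: potency is read from the fitted curve at half-maximal effect; cells exposed to compound for 40 hours at 37 °C; potency reflects cytotoxicity seen as loss of intracellular ATP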); details: MRC5 lung fibroblast viability, qHTS
Procedure, shortened: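 AC50 values come from Hill-equation fits of intracellular ATP loss, measured by CellTiter-Glo luminescence. Normal lung fibroblasts (MRC5) had 40 hr compound treatment at 37 C, normalized between DMSO and 100 uM tamoxifen.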

[6] = Cell Viability - SK-N-SH (AID 435; calls by dose curve; also: potency is read from the fitted curve at half-maximal effect); details: SK-N-SH neuroblastoma cell viability qHTS
Procedure, shortened: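 CellTiter-Glo ATP luminescence, 20 min RT read; cells pre-plated 5 hr, compound 40 hr at 37 °C, 1500 cells/well, complete medium. Normalized DMSO = 0, 100 uM tamoxifen = 100% inhibition; Hill-fit AC50.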

[7] = Cell Viability - HUV-EC-C (AID 542); details: HUV-EC-C endothelial cell viability, qHTS; series mostly up to 92.2 µM; also: % is scaled to controls: 0 for no effect and ±100 for the full control effect; nearly all actives have a fitted effect of over 35% in size
Procedure, shortened: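 CellTiter-Glo luminescence measured ATP loss in HUV-EC-C cells (1000/well) after 40 hr compound exposure at 37 °C, in complete culture medium. Concentration-response data were Hill-fitted to give AC50.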

[8] = Cellular Toxicity (caspase-3) HepG2 (AID 654); details: HepG2 caspase-3 activation, luminescence, 0% = DMSO only, 100% = tamoxifen; series mostly up to 92.2 µM;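 also: cells exposed to compound for 16 hours before reading; 0% = DMSO alone and 100% = caspase signal from 100 µM tamoxifen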
Procedure, shortened: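 Caspase 3/7 activation is measured as a luminescence increase (aminoluciferin substrate) after 16 h compound exposure of human hepatocarcinoma HepG2 cells. AC50 values are Hill fits, scaled between DMSO baseline and 100 uM tamoxifen stimulation.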

[9] = Cellular Toxicity (caspase-3) SK-N-SH (AID 661); details: SK-N-SH caspase-3 activation, qHTS; series mostly up to 91.7 µM;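 also: cells exposed to compound for 16 hours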
Procedure, shortened: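 Caspase 3/7 activation was read by luminogenic substrate cleavage after 16 hour treatment of SK-N-SH cells. Signal was scaled between DMSO and 10 uM staurosporine, and concentration-response data were fitted with the Hill equation for AC50.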

[10] = Cellular Toxicity (caspase-3) N2a (AID 665); details: N2a cells, luminescence, normalized: DMSO 0%, 10 µM staurosporine 100%; series mostly up to 92.2 µM;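 also: compound exposure lasted 16 h at 37 °C before readout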
Procedure, shortened: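 Caspase-3/7 activation measured as luminescence from Caspase-Glo reagent (1 h, room temperature) after 16 h compound exposure of mouse N2a cells. AC50 values from Hill-equation concentration-response, scaled between DMSO and 10 uM staurosporine.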

[11] = Cellular Toxicity (caspase-3) NIH 3T3 (AID 666); details: NIH 3T3 caspase-3 activation, apoptosis/toxicity; series mostly up to 92.2 µM;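 also: 0% = DMSO basal and 100% = 100 µM tamoxifen stimulation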
Procedure, shortened: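 Caspase-Glo 3/7 luminescence reported caspase activation in 1000 NIH 3T3 cells/well after 16 h compound exposure at 37 C. DMSO set basal and 100 uM tamoxifen set 100% stimulation; concentration-response modeled with the Hill equation for AC50.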

[12] = Cellular Toxicity (caspase-3) Renal Proximal Tubule (AID 667); details: renal proximal tubule cells; series mostly up to 91.7 µM;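 also: cells exposed to compound for 16 hours at 37 °C before detection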
Procedure, shortened: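 Luminescent caspase 3/7 signal from peptide-aminoluciferin cleavage measures apoptosis in freshly isolated rat kidney proximal tubule cells after 16 h compound exposure. Concentration-response data are normalized to DMSO and 10 uM staurosporine, and AC50 values come from Hill equation fits.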

[13] = MultiTox-Fluor Cytotoxicity Assay - LYMP1-003 - Dead Cells (AID 961); details: LYMP1-003 lymphoblastoid cells, dead-cell protease fluorescence; series mostly up to 92.2 µM;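 also: 0% = DMSO and 100% = tetraoctylammonium bromide; nearly all actives have a fitted effect of over 70% in size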
Procedure, shortened: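 Human lymphoblastoid LYMP1-003 cells (2500/well) were treated with compounds for 16 hr at 37 C in complete medium. Dead-cell protease release was read by bis-AAF-R110 fluorescence (Ex/Em 485/520). AC50 came from Hill fits, normalized to DMSO and 15 uM tetraoctylammonium bromide.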

[14] = Cell Viability - LYMP2-007 (AID 979); details: LYMP2-007 lymphoblastoid cell viability; series mostly up to 92.2 µM;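 also: cells exposed to compound for 24 h before reading; 0% = DMSO only and the negative end = 92 µM tetraoctylammonium bromide; nearly all actives have a fitted effect of over 60% in size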
Procedure, shortened: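 AC50 values come from Hill-equation fits of luminescent intracellular ATP (CellTiter-Glo, 30 min, room temperature) following 24 h compound exposure at 37 C. Cells: LYMP2-007 lymphoblastoid line, 2500 per well, in complete culture medium.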

[15] = Cell Viability - LYMP1-002 - Assay at 24 hr (AID 993); details: LYMP1-002 lymphoblastoid cells viability; series mostly up to 92.2 µM; also: % is scaled to controls: 0 for no effect and ±100 for the full control effect
Procedure, shortened: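 qHTS cytotoxicity at 24 h: CellTiter-Glo ATP luminescence in lymphoblastoid line LYMP1-002 incubated with compound at 37 °C. Concentration-response modeled with the Hill equation for AC50; tetraoctylammonium bromide served as positive control.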

[16] = qHTS Assay for Identification of Small Molecule Inducers of Hypoxia Response (AID 2120; active = well fitted curve in the direction sought with a large enough effect in the signal ratio, with a control signal flat, not every such curve was filed as active; the % refers to the signal ratio; also: 0% is about no effect); details: hypoxia response reporter cells, beta-lactamase ratio readout; series mostly up to 104 µM
Procedure, shortened: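 Reporter induction read as the CCF4 blue/green (460nm/530nm) emission ratio after 2.5 h dye loading at room temperature. ME-180 HRE-beta-lactamase cells received titrated compounds for 17 h at 37 degrees Celsius; AC50 values derived.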

[17] = molecular target: Peroxisome proliferator-activated receptor alpha (Homo sapiens) (UniProt Q07869); assay: qHTS assay for small molecule agonists of the peroxisome proliferator-activated receptor alpha (PPARalpha) signaling pathway (AID 651778); details: PathHunter PPARalpha complementation, chemiluminescence, 6 h; active compounds read high; also: % of control where 0% means no effect
Procedure, shortened: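 Chemiluminescence from complemented enzyme reported PPARalpha activation in cells after 6 hr of compound treatment at 37 C. The detection reagent was incubated for 60 min at room temperature, and compounds were scored as agonists.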

[18] = qHTS assay for small molecule agonists of the antioxidant response element (ARE) signaling pathway measured by Nrf2-dependant transcriptional activity - cell viability counter screen (AID 720653; active = well fitted curve in the direction sought with a large enough effect in the repeat runs; an effect the other way counts as inactive or inconclusive; also: % is scaled to controls: 0 for no effect and ±100 for the full control effect); details: ARE-bla HepG2 viability, CellTiter-Glo ATP luminescence, 16 h; active compounds read low
Procedure, shortened: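 Cytotoxicity counter screen: intracellular ATP quantified by CellTiter-Glo luminescence in the same ARE-bla HepG2 plates, after 16 h compound exposure and a 2 h beta-lactamase substrate step.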

[19] = qHTS assay for cell viability of HEK293 cells (AID 743288); details: ATP luminescence (CellTiter-Glo), 18 h, active compounds read low; also: % is scaled to controls: 0 for no effect and ±100 for the full control effect; nearly all actives have a fitted effect of over 50% in size
Procedure, shortened: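 ATP luminescence (CellTiter-Glo) reports metabolically competent cell number after parental HEK293 cells, 2,000/well, were treated with DMSO-dissolved compounds for 18 h at 37 C; reagent incubation 30 min, room temperature.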

[20] = qHTS assay for cell viability of the p53RE-bla HCT-116 cell line (AID 743292); details: p53RE-bla HCT-116 viability, ATP luminescence, 16 h; series mostly up to 95 µM; also: % is scaled to controls: 0 for no effect and ±100 for the full control effect; nearly all actives have a fitted effect of over 55% in size
Procedure, shortened: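 Intracellular ATP of p53RE-bla HCT-116 cells measured by luciferase luminescence following 16 h compound incubation at 37 C; DMSO-only wells served as vehicle controls.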

Sequence of Peroxisome proliferator-activated receptor alpha (Homo sapiens) (Q07869 whole entry, looked up): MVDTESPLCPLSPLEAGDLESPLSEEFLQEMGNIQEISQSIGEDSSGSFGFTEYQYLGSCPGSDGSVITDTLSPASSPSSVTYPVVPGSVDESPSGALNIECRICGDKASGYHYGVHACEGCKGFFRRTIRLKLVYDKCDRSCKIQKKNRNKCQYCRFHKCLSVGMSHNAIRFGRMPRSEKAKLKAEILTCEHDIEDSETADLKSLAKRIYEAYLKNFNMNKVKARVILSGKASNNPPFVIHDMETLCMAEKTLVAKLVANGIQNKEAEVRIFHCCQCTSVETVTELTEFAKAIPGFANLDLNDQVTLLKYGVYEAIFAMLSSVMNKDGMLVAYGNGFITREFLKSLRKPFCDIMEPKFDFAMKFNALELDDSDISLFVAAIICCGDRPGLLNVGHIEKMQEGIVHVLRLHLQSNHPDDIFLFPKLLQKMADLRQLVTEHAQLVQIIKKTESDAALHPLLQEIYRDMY

CC(C)(C)c1ccccc1O
inactive: Potency [1] > 92 µM | Potency [2] > 92 µM | Potency [3] > 92 µM | Potency [4] > 92 µM | Potency [5] > 92 µM | Potency [6] > 92 µM | Potency [7] | outcome [8] | Potency [9] | outcome [10] | Potency [11] | outcome [12] | Potency [13] | Potency [14] | Potency [15] | Potency [16] | max response [17] -7.23% and -1.41% | max response [18] -8.15% and -10.7% | max response [19] -7.55% and -11.9% | Potency [20]

ClCCBr
inactive: Potency [1] > 92 µM | Potency [2] > 92 µM | Potency [3] > 92 µM | Potency [4] > 92 µM | Potency [5] > 92 µM | Potency [6] > 92 µM | Potency [7] | outcome [8] | Potency [9] | outcome [10] | Potency [11] | outcome [12] | Potency [13] | Potency [14] | Potency [15] | Potency [16] | max response [17] 0.115% | max response [18] -7.21% | max response [19] -0.276% | Potency [20]

ClP(Cl)(Cl)(Cl)Cl
inactive: Potency [1] > 92 µM | Potency [2] > 92 µM | Potency [3] > 92 µM | Potency [4] > 92 µM | Potency [5] > 92 µM | Potency [6] > 92 µM | Potency [7] | outcome [8] | Potency [9] | outcome [10] | Potency [11] | outcome [12] | Potency [13] | Potency [14] | Potency [15] | Potency [16] | max response [17] 0.162% | max response [18] -1.82% | max response [19] -14.3% | Potency [20]

C=CCc1cc(OC)c2c(c1)OCO2
inactive: Potency [1] > 92 µM | Potency [2] > 92 µM | Potency [3] > 92 µM | Potency [4] > 92 µM | Potency [5] > 92 µM | Potency [6] > 92 µM | Potency [7] | outcome [8] | Potency [9] | outcome [10] | Potency [11] | outcome [12] | Potency [13] | Potency [14] | Potency [15] | Potency [16] | max response [17] 5.39% | max response [18] -2.49% | max response [19] -6.53% | Potency [20]

CN=C=O
inactive: Potency [1] > 92 µM | Potency [2] > 92 µM | Potency [3] > 92 µM | Potency [4] > 92 µM | Potency [5] > 92 µM | Potency [6] > 92 µM | Potency [7] | outcome [8] | Potency [9] | outcome [10] | Potency [11] | outcome [12] | Potency [13] | Potency [14] | Potency [15] | Potency [16] | max response [17] 1.15% | max response [18] -4.34% | max response [19] 3.09% | Potency [20]

CCOC(=O)CBr
inactive: Potency [1] > 92 µM | Potency [2] > 92 µM | Potency [3] > 92 µM | Potency [4] > 92 µM | Potency [5] > 92 µM | Potency [6] > 92 µM | Potency [7] | outcome [8] | Potency [9] | outcome [10] | Potency [11] | outcome [12] | Potency [13] | Potency [14] | Potency [15] | Potency [16] | max response [17] -2.92% | max response [18] 1.03% | max response [19] -5.15% | Potency [20]

Cc1ccccc1[N+](=O)[O-]
inactive: Potency [1] > 92 µM | Potency [2] > 92 µM | Potency [3] > 92 µM | Potency [4] > 92 µM | Potency [5] > 92 µM | Potency [6] > 92 µM | Potency [7] | outcome [8] | Potency [9] | outcome [10] | Potency [11] | outcome [12] | Potency [13] | Potency [14] | Potency [15] | Potency [16] | max response [17] 2.03% | max response [18] 11.5% | max response [19] 6.42% | Potency [20]

Clc1ccc(C(Cl)(Cl)Cl)c(Cl)c1
inactive: Potency [1] > 92 µM | Potency [2] > 92 µM | Potency [3] > 92 µM | Potency [4] > 92 µM | Potency [5] > 92 µM | Potency [6] > 92 µM | Potency [7] | outcome [8] | Potency [9] | outcome [10] | Potency [11] | outcome [12] | Potency [13] | Potency [14] | Potency [15] | Potency [16] | max response [17] -0.345% | max response [18] -1.74% | max response [19] -3.16% | Potency [20]

[O-][Cl+2]([O-])O
inactive: Potency [1] > 92 µM | Potency [2] > 92 µM | Potency [3] > 92 µM | Potency [4] > 92 µM | Potency [5] > 92 µM | Potency [6] > 92 µM | Potency [7] | outcome [8] | Potency [9] | outcome [10] | Potency [11] | outcome [12] | Potency [13] | Potency [14] | Potency [15] | Potency [16] | max response [17] -2.92% | max response [18] 27.9% | max response [19] -5.12% | Potency [20]

O=[N+]([O-])c1cccc2c([N+](=O)[O-])cccc12
inactive: Potency [1] > 92 µM | Potency [2] > 92 µM | Potency [3] > 92 µM | Potency [4] > 92 µM | Potency [5] > 92 µM | Potency [6] > 92 µM | Potency [7] | outcome [8] | Potency [9] | outcome [10] | Potency [11] | outcome [12] | Potency [13] | Potency [14] | Potency [15] | Potency [16] | max response [17] -0.14% | max response [18] 5.81% | max response [19] -6.41% | Potency [20]
